Experimental data published in the supplement of paper PMC11732987, “Enantioselective OTUD7B fragment discovery through chemoproteomics screening and high-throughput optimisation” (Communications Chemistry, 2025).

Assays:
Test in all cases: log2 ratio of Biotin-Ahx-Ub-VS probe labelling (fragment/DMSO); higher = less target engagement (more negative = stronger competition), active = hit call of the paper (q ≤ 0.05, log2 ratio ≤ -1)
Conditions in all cases: compound concentration: 200 uM; treatment time: 3 h
[1] = molecular target: T1, USP42 (UniProt Q9H9J4)
T1 sequence (whole entry): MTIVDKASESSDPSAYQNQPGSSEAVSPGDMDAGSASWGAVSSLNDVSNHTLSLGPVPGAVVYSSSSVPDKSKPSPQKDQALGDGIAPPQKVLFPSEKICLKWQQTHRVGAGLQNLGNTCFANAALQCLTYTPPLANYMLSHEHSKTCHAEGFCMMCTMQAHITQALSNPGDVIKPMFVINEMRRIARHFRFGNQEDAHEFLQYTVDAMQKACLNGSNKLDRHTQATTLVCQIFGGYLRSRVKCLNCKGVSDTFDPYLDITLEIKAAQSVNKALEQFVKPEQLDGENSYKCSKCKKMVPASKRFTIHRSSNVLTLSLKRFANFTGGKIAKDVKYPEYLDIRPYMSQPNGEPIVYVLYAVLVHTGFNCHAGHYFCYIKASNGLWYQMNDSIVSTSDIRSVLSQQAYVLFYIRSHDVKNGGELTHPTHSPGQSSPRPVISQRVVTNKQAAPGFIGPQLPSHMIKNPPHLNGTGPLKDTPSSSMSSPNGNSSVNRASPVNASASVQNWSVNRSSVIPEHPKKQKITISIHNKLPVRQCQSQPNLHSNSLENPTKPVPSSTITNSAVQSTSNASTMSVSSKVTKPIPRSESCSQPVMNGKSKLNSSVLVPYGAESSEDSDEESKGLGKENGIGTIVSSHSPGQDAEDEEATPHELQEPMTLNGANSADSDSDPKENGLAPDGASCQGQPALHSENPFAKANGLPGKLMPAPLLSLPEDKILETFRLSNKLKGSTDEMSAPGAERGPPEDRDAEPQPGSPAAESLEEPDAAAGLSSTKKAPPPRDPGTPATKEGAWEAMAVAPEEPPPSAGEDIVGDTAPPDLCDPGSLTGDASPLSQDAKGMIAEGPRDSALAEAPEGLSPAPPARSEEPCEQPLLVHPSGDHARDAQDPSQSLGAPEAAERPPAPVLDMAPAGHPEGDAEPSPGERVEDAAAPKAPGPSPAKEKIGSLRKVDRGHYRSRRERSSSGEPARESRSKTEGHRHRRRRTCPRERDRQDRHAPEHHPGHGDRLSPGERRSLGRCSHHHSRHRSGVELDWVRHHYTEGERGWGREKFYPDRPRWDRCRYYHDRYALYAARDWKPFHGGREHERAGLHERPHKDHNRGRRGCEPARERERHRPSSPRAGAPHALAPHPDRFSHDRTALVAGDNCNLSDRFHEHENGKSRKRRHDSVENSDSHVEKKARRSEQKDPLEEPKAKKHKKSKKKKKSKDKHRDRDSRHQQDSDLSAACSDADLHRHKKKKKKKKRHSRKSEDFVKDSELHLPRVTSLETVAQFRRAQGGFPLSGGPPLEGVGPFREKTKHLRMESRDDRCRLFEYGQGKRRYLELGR
Method in brief: (§1)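 Fragment (200 µM) or vehicle was incubated for 3 h with triplicate HEK293T lysate samples of 495 µg, which were then treated with Biotin-Ahx-Ub-VS at 0.5 µM final for 1 h. Labelled DUBs were enriched on NeutrAvidin, digested with LysC and trypsin, and analysed by diaPASEF LC-MS/MS. Values are average log2 fragment/vehicle ratios from an unpaired t-test on global-median-normalised Spectronaut label-free quantities, using proteins with ≥2 unique peptides.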

[2] = molecular target: USP46 (UniProt P62068)
Sequence of USP46 (P62068 whole entry): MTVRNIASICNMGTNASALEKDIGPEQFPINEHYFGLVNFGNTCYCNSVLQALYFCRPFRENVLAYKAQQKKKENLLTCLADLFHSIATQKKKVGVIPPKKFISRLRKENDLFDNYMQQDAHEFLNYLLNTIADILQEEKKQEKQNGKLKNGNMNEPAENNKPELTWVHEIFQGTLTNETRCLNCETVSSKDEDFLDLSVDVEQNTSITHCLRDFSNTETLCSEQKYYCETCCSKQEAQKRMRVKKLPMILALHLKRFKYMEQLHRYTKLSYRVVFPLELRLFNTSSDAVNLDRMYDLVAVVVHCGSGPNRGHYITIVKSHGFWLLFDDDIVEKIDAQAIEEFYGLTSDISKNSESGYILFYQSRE
Method in brief: as §1

[3] = molecular target: T2, USP47 (UniProt Q96K76)
T2 sequence (whole entry): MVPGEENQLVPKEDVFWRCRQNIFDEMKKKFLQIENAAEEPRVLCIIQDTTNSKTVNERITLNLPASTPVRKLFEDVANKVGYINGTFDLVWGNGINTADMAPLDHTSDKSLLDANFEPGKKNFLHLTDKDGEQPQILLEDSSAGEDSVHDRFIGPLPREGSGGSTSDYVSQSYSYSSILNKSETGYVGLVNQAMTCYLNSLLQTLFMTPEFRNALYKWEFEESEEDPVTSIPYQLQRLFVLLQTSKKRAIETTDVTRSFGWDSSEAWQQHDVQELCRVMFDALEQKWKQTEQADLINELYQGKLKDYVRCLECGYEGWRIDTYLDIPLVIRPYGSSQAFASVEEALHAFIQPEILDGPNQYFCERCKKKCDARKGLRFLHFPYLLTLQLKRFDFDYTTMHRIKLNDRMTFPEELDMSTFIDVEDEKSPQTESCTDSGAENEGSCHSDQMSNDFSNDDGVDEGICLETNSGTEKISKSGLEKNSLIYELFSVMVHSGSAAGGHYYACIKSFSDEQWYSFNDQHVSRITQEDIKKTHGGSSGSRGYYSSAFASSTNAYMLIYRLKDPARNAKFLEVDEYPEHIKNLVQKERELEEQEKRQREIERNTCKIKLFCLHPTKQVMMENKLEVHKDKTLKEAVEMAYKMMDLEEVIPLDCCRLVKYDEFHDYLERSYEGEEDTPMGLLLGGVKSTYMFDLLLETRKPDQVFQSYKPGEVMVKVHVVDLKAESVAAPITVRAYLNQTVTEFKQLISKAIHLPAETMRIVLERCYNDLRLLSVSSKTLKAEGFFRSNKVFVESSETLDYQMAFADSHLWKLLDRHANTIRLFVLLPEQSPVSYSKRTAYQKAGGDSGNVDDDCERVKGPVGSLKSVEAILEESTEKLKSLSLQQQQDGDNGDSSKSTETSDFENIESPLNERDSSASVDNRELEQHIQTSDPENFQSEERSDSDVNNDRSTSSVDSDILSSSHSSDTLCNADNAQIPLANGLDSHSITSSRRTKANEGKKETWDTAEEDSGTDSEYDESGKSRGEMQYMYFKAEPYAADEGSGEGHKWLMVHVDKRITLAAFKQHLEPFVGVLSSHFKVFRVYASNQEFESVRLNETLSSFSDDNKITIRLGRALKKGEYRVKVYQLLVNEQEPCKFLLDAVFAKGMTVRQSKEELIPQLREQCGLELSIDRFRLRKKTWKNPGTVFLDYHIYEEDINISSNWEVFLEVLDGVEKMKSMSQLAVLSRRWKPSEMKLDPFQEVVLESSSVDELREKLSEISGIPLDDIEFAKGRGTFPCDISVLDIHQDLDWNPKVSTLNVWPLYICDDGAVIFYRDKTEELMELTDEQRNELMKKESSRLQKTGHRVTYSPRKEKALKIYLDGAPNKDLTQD
Method in brief: as §1

[4] = molecular target: T3, USP48 (UniProt Q86UV5)
T3 sequence (whole entry): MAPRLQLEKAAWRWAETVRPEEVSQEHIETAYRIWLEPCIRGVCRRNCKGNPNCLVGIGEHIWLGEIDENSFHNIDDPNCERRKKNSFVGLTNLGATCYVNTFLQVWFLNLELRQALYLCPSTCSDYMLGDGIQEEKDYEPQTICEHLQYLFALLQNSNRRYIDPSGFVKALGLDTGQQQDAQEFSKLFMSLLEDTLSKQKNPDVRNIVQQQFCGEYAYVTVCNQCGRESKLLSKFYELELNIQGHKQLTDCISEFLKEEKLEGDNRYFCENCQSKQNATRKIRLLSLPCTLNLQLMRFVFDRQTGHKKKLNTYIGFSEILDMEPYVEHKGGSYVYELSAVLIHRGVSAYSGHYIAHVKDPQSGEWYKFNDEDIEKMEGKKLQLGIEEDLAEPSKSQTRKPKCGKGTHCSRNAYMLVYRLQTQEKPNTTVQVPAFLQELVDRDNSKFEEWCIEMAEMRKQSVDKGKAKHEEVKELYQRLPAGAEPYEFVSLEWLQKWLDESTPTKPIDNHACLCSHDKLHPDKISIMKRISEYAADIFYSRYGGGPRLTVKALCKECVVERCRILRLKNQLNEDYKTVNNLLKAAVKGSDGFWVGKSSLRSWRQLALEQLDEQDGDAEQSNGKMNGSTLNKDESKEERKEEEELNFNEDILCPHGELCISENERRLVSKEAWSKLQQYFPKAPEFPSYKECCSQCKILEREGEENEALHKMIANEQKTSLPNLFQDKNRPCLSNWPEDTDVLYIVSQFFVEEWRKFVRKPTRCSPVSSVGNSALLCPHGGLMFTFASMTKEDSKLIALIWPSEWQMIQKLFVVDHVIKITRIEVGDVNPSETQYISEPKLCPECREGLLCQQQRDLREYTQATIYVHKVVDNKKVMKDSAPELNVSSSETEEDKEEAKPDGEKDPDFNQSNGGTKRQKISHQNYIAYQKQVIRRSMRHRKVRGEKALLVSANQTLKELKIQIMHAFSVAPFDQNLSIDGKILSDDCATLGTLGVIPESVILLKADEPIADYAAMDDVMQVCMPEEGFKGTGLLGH
Method in brief: as §1

[5] = molecular target: T4, USP5 (UniProt P45974)
T4 sequence (whole entry): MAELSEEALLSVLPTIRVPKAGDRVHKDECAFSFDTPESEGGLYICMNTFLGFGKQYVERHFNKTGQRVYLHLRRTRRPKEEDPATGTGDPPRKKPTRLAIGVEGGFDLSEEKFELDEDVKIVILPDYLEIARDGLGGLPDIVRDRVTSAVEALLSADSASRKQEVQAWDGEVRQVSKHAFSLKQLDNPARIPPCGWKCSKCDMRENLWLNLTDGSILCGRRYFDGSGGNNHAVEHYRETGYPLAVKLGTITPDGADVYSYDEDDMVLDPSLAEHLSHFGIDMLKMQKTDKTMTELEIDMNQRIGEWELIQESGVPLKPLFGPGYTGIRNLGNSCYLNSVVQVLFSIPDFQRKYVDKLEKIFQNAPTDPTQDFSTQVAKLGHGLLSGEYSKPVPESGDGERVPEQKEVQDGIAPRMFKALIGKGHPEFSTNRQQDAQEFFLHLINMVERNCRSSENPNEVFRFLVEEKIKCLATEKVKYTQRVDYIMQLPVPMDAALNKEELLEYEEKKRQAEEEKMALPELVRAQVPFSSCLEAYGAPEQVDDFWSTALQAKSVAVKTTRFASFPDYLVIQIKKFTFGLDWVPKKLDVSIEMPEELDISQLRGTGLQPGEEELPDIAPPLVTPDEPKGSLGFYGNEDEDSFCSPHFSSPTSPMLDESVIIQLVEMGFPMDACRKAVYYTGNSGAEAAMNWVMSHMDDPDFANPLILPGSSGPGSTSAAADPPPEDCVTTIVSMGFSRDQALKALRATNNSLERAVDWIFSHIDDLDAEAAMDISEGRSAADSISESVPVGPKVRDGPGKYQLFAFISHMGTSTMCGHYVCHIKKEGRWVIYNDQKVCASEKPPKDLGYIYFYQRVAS
Method in brief: as §1

[6] = molecular target: USP54 (UniProt Q70EL1)
Sequence of USP54 (Q70EL1 whole entry): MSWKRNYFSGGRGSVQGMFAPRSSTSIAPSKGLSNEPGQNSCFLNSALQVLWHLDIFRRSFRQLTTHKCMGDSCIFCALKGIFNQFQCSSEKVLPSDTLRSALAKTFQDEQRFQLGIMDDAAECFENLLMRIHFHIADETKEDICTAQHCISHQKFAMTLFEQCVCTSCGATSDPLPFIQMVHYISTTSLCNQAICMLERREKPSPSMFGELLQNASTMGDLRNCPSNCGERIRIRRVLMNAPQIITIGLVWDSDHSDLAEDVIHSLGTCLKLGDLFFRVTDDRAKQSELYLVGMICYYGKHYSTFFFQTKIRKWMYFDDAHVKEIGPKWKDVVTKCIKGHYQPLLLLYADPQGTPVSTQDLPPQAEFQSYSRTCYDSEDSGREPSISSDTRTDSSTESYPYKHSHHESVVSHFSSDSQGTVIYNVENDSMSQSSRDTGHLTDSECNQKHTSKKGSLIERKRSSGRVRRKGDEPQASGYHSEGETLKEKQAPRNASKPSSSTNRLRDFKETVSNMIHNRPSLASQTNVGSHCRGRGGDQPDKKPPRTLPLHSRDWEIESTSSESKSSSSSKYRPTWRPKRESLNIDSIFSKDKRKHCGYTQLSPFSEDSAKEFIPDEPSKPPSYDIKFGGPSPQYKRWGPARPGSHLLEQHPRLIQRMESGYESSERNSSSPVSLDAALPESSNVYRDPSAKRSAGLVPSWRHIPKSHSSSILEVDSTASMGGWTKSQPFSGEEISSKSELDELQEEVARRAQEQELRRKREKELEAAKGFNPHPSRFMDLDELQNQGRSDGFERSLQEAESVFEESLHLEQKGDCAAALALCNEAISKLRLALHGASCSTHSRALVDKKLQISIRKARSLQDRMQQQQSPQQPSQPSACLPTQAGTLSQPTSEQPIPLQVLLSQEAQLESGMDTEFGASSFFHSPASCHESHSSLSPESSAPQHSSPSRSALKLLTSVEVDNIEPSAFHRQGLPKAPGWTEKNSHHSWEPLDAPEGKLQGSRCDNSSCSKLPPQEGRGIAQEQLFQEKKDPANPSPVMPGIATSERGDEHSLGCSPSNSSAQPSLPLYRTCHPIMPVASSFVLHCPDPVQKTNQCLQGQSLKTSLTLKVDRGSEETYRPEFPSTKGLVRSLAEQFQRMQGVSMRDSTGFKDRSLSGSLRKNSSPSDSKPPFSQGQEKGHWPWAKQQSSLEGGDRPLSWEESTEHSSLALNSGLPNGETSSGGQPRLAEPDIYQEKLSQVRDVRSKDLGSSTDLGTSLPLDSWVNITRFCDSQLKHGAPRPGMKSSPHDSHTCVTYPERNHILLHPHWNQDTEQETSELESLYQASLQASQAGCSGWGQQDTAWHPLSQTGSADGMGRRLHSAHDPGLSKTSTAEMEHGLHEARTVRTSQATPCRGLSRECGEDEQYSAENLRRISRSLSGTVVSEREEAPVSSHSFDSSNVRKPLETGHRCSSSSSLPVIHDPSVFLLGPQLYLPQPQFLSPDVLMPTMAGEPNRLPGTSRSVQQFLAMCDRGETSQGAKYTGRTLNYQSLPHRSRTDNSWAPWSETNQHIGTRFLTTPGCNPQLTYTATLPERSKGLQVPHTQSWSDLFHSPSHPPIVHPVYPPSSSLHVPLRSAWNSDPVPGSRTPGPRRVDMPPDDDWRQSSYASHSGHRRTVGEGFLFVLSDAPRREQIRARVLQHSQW
Method in brief: as §1

[7] = molecular target: USP7 (UniProt Q93009)
Sequence of USP7 (Q93009 whole entry, looked up): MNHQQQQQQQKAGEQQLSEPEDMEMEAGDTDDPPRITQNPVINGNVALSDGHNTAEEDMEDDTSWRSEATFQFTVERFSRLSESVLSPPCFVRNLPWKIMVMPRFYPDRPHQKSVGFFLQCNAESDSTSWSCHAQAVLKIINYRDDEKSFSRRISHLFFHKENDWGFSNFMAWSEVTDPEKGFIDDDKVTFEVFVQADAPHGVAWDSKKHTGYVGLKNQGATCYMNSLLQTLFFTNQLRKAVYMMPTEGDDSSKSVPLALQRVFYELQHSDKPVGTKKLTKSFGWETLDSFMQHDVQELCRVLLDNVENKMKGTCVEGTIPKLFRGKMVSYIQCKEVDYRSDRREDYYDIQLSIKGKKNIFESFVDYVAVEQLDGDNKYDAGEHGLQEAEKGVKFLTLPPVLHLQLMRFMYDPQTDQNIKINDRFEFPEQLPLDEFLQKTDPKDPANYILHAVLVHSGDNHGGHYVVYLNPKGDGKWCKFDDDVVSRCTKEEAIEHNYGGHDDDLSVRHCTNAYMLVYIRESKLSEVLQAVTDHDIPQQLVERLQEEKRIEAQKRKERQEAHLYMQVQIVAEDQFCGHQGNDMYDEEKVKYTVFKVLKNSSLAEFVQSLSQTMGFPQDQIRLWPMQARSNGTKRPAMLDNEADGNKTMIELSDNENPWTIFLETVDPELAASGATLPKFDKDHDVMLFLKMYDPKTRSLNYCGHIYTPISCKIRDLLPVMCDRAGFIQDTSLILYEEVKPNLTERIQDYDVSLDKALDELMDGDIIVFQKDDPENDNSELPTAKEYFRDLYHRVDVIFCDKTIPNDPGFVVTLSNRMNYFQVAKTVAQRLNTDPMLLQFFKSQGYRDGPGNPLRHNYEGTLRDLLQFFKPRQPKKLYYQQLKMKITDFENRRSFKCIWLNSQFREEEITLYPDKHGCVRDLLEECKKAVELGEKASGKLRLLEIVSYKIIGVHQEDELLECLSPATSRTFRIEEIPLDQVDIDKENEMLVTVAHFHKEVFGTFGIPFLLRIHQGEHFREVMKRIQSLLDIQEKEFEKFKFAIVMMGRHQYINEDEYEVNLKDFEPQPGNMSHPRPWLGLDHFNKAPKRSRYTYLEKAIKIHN
Method in brief: as §1

[8] = molecular target: T5, USP8 (UniProt P40818)
T5 sequence (whole entry): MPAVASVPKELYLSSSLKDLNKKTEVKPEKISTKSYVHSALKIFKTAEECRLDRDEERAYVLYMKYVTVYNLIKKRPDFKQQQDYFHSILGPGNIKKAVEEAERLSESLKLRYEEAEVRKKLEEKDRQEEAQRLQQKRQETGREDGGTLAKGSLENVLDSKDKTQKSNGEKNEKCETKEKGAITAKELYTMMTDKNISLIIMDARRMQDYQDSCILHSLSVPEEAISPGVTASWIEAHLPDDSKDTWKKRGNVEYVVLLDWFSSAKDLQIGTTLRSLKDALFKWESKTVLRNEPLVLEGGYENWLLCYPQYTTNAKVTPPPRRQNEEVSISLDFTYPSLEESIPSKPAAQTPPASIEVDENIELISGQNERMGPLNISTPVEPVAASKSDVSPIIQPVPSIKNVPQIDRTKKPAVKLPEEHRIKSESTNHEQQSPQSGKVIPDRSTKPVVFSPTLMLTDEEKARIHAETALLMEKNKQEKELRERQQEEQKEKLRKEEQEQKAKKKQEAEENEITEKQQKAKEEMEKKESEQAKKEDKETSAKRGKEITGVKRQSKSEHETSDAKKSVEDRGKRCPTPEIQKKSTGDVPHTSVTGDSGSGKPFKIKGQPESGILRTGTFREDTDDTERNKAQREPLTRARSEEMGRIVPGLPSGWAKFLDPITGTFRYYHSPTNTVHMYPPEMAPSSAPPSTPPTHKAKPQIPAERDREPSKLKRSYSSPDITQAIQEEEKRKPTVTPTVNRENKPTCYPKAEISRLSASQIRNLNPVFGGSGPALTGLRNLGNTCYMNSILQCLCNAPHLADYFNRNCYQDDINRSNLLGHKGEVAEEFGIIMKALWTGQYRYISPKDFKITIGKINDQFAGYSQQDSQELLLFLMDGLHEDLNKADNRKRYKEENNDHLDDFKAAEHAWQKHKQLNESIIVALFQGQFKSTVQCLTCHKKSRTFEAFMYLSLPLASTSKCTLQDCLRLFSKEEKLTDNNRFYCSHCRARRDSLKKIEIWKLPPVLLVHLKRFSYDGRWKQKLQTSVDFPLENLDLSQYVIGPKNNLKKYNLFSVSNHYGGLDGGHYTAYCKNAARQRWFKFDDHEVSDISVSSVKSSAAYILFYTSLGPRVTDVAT
Method in brief: as §1

Measured: log2 ratio of Biotin-Ahx-Ub-VS probe labelling

O=C(CCl)N1CCN(c2nc3ccccc3o2)CC1
inactive: [1] 0.952 | [2] -0.372 | [3] -0.362 | [4] -0.829 | [5] -0.993 | [6] -0.173 | [8] -0.223
active: [7] -1.99
